We go through 49 compounds from the supplement of paper PMC9446081.

Hit rate of the full screen: of about 39,000 compounds, about 220 (0.56%) showed activity. What follows is part of a selection rich in actives, with near analogues and random picks from the rest. A number with no mark means an inactive call.
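Further: Wild-type cells incubated without shaking, value is the mean of two biological replicates.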

The test system of this test is Escherichia coli K-12 BW25113. The test can be described thus: relative growth (OD600 normalised to plate interquartile mean) (fraction); higher = less growth inhibition, active = 0.2 or less. The following applies: 50 µM; LB; incubation time: overnight (16-24 h).
As for `CNC1C(O)C(OC2C(N)CC(N)C(OC3OC(C(C)O)C(O)C(O)C3N)C2O)OCC1(C)O` (centres undefined), the relative growth is 0.0438 (active).

Take `COC(=O)[C@]1(Cc2ccccc2N=[N+]=[N-])N=C(c2ccc(OCCCO)cc2)O[C@@H]1c1ccccc1N=[N+]=[N-]`: the relative growth is 1.03.

With `C=C(C)[C@H]1CN[C@H](C(=O)O)[C@H]1CC(=O)O`, the relative growth was 0.978.

`O=C1N[C@@H]2C(=C[C@H](O)[C@@H](O)[C@H]2O)c2cc3c(c(O)c21)OCO3`: the relative growth is 0.913.

`Cc1ccc(OC(=O)N(C)C[C@H]2OCc3ccccc3-c3c(n(C)c4ccccc34)C(=O)N([C@H](C)CO)C[C@@H]2C)cc1`: the relative growth was 1.

For `CN1CCOC[C@]2(CCCNC2)C1`, the relative growth was 0.994.

On to `O=S(=O)(O)O.Oc1cccc2cccnc12`, for which the relative growth was 0.0986 (active).

For `COP(=S)(OC)Oc1ccc(Sc2ccc(OP(=S)(OC)OC)cc2)cc1`, the relative growth was 0.986.

Take `CCCCCCCCCCCCCC(=O)O[C@@H]1[C@@H](C)[C@@]2(O)[C@@H](C=C(CO)C[C@]3(O)C(=O)C(C)=C[C@@H]23)[C@@H]2C(C)(C)[C@]12OC(C)=O`: the relative growth is 1.02.

On to `CN1[C@@H]2CC[C@@H]1C[C@H](O)C2` (some centres undefined), for which the relative growth is 1.01.

Regarding `CCCCOC(=O)c1ccccc1C(=O)OCCCC`, the relative growth was 1.11.

For the compound `CN1CC(=O)N(c2cccnc2)C[C@]12CCNC2`, the relative growth is 0.998.

In the case of `O=C1C=C2C(=CCO[C@@H]2O)O1`, the relative growth is 1.

On to `CC(C)(O)/C=C/C(=O)[C@](C)(O)[C@H]1[C@H](O)C[C@@]2(C)[C@H]3CC=C4[C@@H](CC(=O)C(=O)C4(C)C)[C@]3(C)C(=O)C[C@]12C`, for which the relative growth was 0.979.

On to `O=C(Cc1ccccc1)c1ccccc1`, for which the relative growth was 0.986.

`CC(=O)OC[C@]12CCC(C)=C[C@H]1O[C@@H]1[C@H](O)[C@@H](OC(C)=O)[C@@]2(C)[C@]12CO2`: the relative growth was 0.969.

On to `CO[C@@H]1C=C[C@@H]2[C@H]1N2CCO` (some centres undefined), for which the relative growth is 0.968.

`CN(C)[C@@H]1C(=O)[C@@H](C(N)=O)C(=O)[C@@]2(O)C(=O)[C@H]3C(=O)c4c(O)ccc(Cl)c4[C@@](C)(O)[C@H]3C[C@@H]12`: the relative growth was 0.037 (active).

Turning to `C[N+](C)(C)CCCCCCCCCC[N+](C)(C)C.[Br-].[Br-]`, the relative growth was 1.05.

On to `COc1cccc(C2(N)CCCC2)c1`, for which the relative growth was 1.02.

Consider `[O-][n+]1ccccc1[S][Zn][S]c1cccc[n+]1[O-]`, for which the relative growth was 0.0506 (active).

Consider `CC1OC(OC2CCC3(C=O)C4CCC5(C)C(C6=CC(=O)OC6)CCC5(O)C4CCC3(O)C2)C(O)C(O)C1O` (centres undefined), for which the relative growth was 1.15.

As to `N#Cc1cccnc1`, the relative growth was 1.01.

`CN[C@H]1C[C@@H](N)[C@H](O)[C@@H](O[C@@H]2O[C@H](CO)[C@H](O)[C@@H]3O[C@@]4(O[C@H]23)O[C@H]([C@@H](N)CO)[C@H](O)[C@H](O)[C@H]4O)[C@@H]1O`: the relative growth was 0.0323 (active).

As to `CCn1cnc2c(Nc3cccc(Cl)c3)nc(N[C@@H]3CCCC[C@@H]3N)nc21`, the relative growth was 0.943.

As to `C[N+](C)(C)CCCl`, the relative growth is 1.

As for `COP(=O)(OC)C(O)C(Cl)(Cl)Cl` (centres undefined), the relative growth was 0.874.

In the case of `CCCCCCCCCCCCCCCC[n+]1ccccc1.[Cl-]`, the relative growth was 0.0713 (active).

`C[C@@H]1O[C@@H](O[C@@H]2C[C@@H](O)[C@]3(CO)[C@H]4[C@H](O)C[C@]5(C)[C@@H](C6=CC(=O)OC6)CC[C@]5(O)[C@@H]4CC[C@]3(O)C2)[C@H](O)[C@H](O)[C@H]1O`: the relative growth was 0.995.

For the compound `CC12CCC3c4ccc(OC(=O)N(CCCl)CCCl)cc4CCC3C1CCC2O` (centres undefined), the relative growth was 0.992.

With `OCC(Br)(Br)Br`, the relative growth is 1.02.

For the compound `NC(=O)c1ccc(N)nc1`, the relative growth was 0.986.

Consider `O=c1[nH]c2ccccc2n1C1CCN(Cc2ccc(-c3nc4cc5[nH]cnc5cc4nc3-c3ccccc3)cc2)CC1`, for which the relative growth was 1.09.

On to `CCCCCCCCCCCCCCCC[N+](C)(C)C.[Br-]`, for which the relative growth was 0.0522 (active).

As for `CCCCCCCCCC(=O)O[C@@H]1[C@@H](C)[C@]2(O)[C@@H](C=C(CO)C[C@]3(O)C(=O)C(C)=C[C@@H]23)[C@@H]2C(C)(C)[C@@]12OC(=O)CCCCCCCCC`, the relative growth is 1.03.

Take `CC1=C[C@H]2O[C@@H]3[C@H](O)[C@@H](O[C@H]4O[C@H](CO)[C@@H](O)[C@H](O)[C@H]4O)[C@](C)([C@@]2(CO)CC1)[C@]31CO1`: the relative growth was 0.947.

With `CC(=O)O[C@H]1C[C@H](O[C@H]2[C@@H](O)C[C@H](O[C@H]3[C@@H](O)C[C@H](O[C@H]4CC[C@@]5(C)[C@@H](CC[C@H]6[C@@H]5C[C@@H](O)[C@]5(C)[C@@H](C7=CC(=O)OC7)CC[C@]65O)C4)O[C@@H]3C)O[C@@H]2C)O[C@H](C)[C@H]1O[C@@H]1O[C@H](CO)[C@@H](O)[C@H](O)[C@H]1O`, the relative growth was 0.986.

`Nc1ccc(Cl)cc1Cl`: the relative growth was 1.02.

Consider `CN[C@@H]1[C@@H](O)[C@@H](O[C@@H]2[C@@H](O)[C@H](O[C@H]3O[C@H](CN)CC[C@H]3N)[C@@H](N)C[C@H]2N)OC[C@]1(C)O.CN[C@@H]1[C@@H](O)[C@@H](O[C@@H]2[C@@H](O)[C@H](O[C@H]3O[C@H]([C@@H](C)N)CC[C@H]3N)[C@@H](N)C[C@H]2N)OC[C@]1(C)O.CN[C@@H]1[C@@H](O)[C@@H](O[C@@H]2[C@@H](O)[C@H](O[C@H]3O[C@H]([C@@H](C)NC)CC[C@H]3N)[C@@H](N)C[C@H]2N)OC[C@]1(C)O`, for which the relative growth was 0.624.

Regarding `CC12CCC(O)CC1CCC1C2CC(O)C2(C)C(C3=CC(=O)OC3)CCC12O` (centres undefined), the relative growth is 0.988.

As for `CC(=O)OCC1=C(C(=O)O)N2C(=O)[C@@H](NC(=O)CCC[C@@H](N)C(=O)O)[C@@H]2SC1`, the relative growth is 1.02.

Take `C=CCN1C(=O)NC(=O)/C(=C/c2ccco2)C1=O`: the relative growth was 0.971.

Take `C[C@@H]1O[C@@H](O[C@H]2CC[C@]3(C=O)[C@H]4CC[C@]5(C)[C@@H](C6=CC(=O)OC6)CC[C@]5(O)[C@@H]4CC[C@]3(O)C2)[C@H](O)[C@H](O)[C@H]1O`: the relative growth was 1.

Consider `CC(=O)[O][Hg][c]1ccccc1`, for which the relative growth was 0.0564 (active).

As for `Cc1nn[nH]n1`, the relative growth was 0.979.

For the compound `CCC(=O)CCCCC[C@@H]1NC(=O)[C@H]2CCCCN2C(=O)[C@H]([C@H](C)CC)NC(=O)[C@H](Cc2cn(OC)c3ccccc23)NC1=O`, the relative growth is 1.

Take `CC(C)(C)c1ccc(O)cc1`: the relative growth is 0.998.

On to `CC(=O)Oc1ccc(Cl)c2cccnc12`, for which the relative growth was 0.0572 (active).

In the case of `CCOC(=O)c1c(CN2CCN(c3ccccc3)CC2)n(Cc2ccccc2)c2cc(Br)c(O)cc12`, the relative growth was 1.03.
